In PubChem BioAssay (Tox21) one finds Potency and fluorescence, % of fluorescein control data, which are given here for 40 molecules.

Where “and” joins values, the source holds several entries; their conditions need not be identical. Identical values can stand only once. Calls of active or inactive are those of the source. Where a call stands in place of a potency, no number is given. Calls come from the whole dose curve; as a rule, active = well fitted curve in the direction sought with a large enough effect in the repeat runs; inconclusive = weak or mixed curves; inactive = flat fitted curve, though single readings scatter.

This experiment can be described thus: qHTS assay to test for compound auto fluorescence at 535 nm (green) in HepG2 cells (AID 720675). To be noted: green autofluorescence 485/535 nm, 1 h; series mostly up to 91.3 µM. An excerpt:
National Center for Advancing Translational Sciences [NCATS]
NIH Chemical Genomics Center [NCGC]
U.S. Environmental Protection Agency [EPA]
National Institutes of Environmental Health Sciences [NIEHS]
National Toxicology Program [NTP]
U.S. Food and Drug Administration [FDA]
Compound auto fluorescence often interferes with screening of the compound library against various biological targets and signaling pathways. Some of these compounds may have fluorophoric properties. Such properties may interfere with the assay outputs resulting in false positives and/or negatives. To decrease such complications and ensure the compound activities are relevant in terms of biological response, the Tox21 10K compound library was screened for auto fluorescence.
From the fluorophores used as reporter signals in our screening assays, the auto fluorescence equivalencies of compounds against three fluorophores have been evaluated: Triamterene, Fluorescein and Rose Bengal sodium for blue, green and red fluorescence, respectively. The fluorescence intensities were measured using Excitation/Emission wavelengths at 405/460nm, 485/535nm and 540/590nm for blue, green and red labels, respectively. This assay includes the green fluorescence data.
Tox21 Assay Protocol Summary:
2,000 HepG2 cells in 5 uL of culture medium (MEM containing 10% FBS) per well were dispensed into black wall/clear bottom 1536-well plates using a Multidrop Combi Dispenser (ThermoFisher Scientific, Waltham, MA). The assay plates were incubated overnight at 37 C to allow cell attachment to the well bottom, followed by the transfer of 23 nL compound or DMSO vehicle by a pintool work station (Kalypsys , San Diego, CA). After the assay plates were incubated for 1 hr at 37 C and 5% CO2, fluorescence intensities in the assay plates were measured by an Envision (PerkinElmer, Shelton, CT) plate reader using three labels for measuring blue, green and red fluorescence at […] 460, 535 and 590 nm respectively.
For orientation: In qHTS, concentration-response curves come from the screen itself.
With `CCCCC(CC)COP(=O)(OCC(CC)CCCC)OCC(CC)CCCC` (stereo not given), the Potency result is “inactive”.
`O=C(c1ccccc1)c1ccc(O)cc1O`: the Potency result was “inactive”.
For the molecule `O=C(Nc1ccc(Cl)cc1)Nc1ccc(Cl)c(Cl)c1`, the Potency result is “inactive”.
Still for that read-out and setting: the entry for `CCC(C)CO` (stereo not given) is “inactive”; for `CC(=O)c1ccccn1` it is “inactive”.
Regarding `CC(C)Oc1ccc2c(=O)c(-c3ccccc3)coc2c1`, the Potency result was “inactive”.
On to `Brc1cc(Oc2cc(Br)c(Br)c(Br)c2Br)c(Br)c(Br)c1Br`, for which the Potency entry was “inactive”.
As for `CC(C)=CCC/C(C)=C\CO`, the Potency result is “inactive”.
Same read-out and setting: in the case of `c1ccc2cc(Nc3ccc(Nc4ccc5ccccc5c4)cc3)ccc2c1` it was “inactive”.
Regarding `OC[C@H]1O[C@@H]2O[C@H]3[C@H](O)[C@@H](O)[C@@H](O[C@H]4[C@H](O)[C@@H](O)[C@@H](O[C@H]5[C@H](O)[C@@H](O)[C@@H](O[C@H]6[C@H](O)[C@@H](O)[C@@H](O[C@H]7[C@H](O)[C@@H](O)[C@@H](O[C@H]8[C@H](O)[C@@H](O)[C@@H](O[C@H]1[C@H](O)[C@H]2O)O[C@@H]8CO)O[C@@H]7CO)O[C@@H]6CO)O[C@@H]5CO)O[C@@H]4CO)O[C@@H]3CO`, the Potency result is “inactive”.
For `CC(C(=O)O)c1cccc(C(=O)c2ccccc2)c1` (stereo not given), the Potency entry was “inactive”.
Turning to `O=S(=O)(O)c1ccc(O)cc1`, the Potency entry is “inactive”.
For the molecule `CN(C)CCN(Cc1cccs1)c1ccccn1`, the Potency result is “inactive”.
The same measure, in the same setting: in the case of `COc1cccc2c1C(=O)c1c(O)c3c(c(O)c1C2=O)C[C@@](O)(C(=O)CO)C[C@@H]3O[C@H]1C[C@H](N)[C@H](O)[C@H](C)O1` it was “inactive”; in that of `O=CCc1ccccc1`, “inactive”; in that of `Nc1ccc(Cl)cc1Cl`, “inactive”.
On to `COC(=O)c1ccccc1`, for which the Potency entry is “inactive”.
With `CCCCOCCOCCOCCO`, the Potency entry is “inactive”.
Consider `Cc1c(OCC(F)(F)F)ccnc1CS(=O)c1nc2ccccc2[nH]1` (stereo not given), for which the Potency entry is “inactive”.
As for `C[C@]12CC[C@H]3[C@@H](CCC4=CC(=O)CC[C@@]43C)[C@@H]1CC[C@@H]2C(=O)CO`, the Potency entry was “inactive”.
Same read-out and setting: the entry for `O=C(/C=C/c1ccccc1)OCc1ccccc1` is “inactive”; for `O=C(Nc1ccc([N+](=O)[O-])cc1Cl)c1cc(Cl)ccc1O` it is “inactive”; for `C=C(C)C(=O)OCCOC(=O)C(=C)C` it is “inactive”.
For the molecule `CCCCCCCCCCCO`, the Potency entry is “inactive”.
For `CCCCC/C=C/C=C/C=O`, the Potency entry was “inactive”.
Same read-out and setting: in the case of `C#C[C@]1(O)CC[C@H]2[C@@H]3CCc4cc(OC)ccc4[C@H]3CC[C@@]21C` it was “inactive”; in that of `CC(C)(C)NC(=O)[C@H]1CC[C@H]2[C@@H]3CC[C@H]4NC(=O)C=C[C@]4(C)[C@H]3CC[C@]12C`, “inactive”; in that of `COc1ccccc1/C=C/C=O`, “inactive”.
The same measure, in the same setting: the entry for `CCC(C)(O)CCCC(C)C` (stereo not given) is “inactive”; for `O=C(/C=C/C=C/c1ccc2c(c1)OCO2)N1CCCCC1` it is “inactive”.
Same read-out and setting: the entry for `O=C(OCc1ccccc1)c1ccccc1O` is “inactive”; for `COc1ccc(OC)c(C(O)CNC(=O)CN)c1` (stereo not given) it is “inactive”.
On to `C=C(C)C1CC=C(C)CC1` (stereo not given), for which the Potency result was “inactive”.
Same read-out and setting: in the case of `CC(=O)C1(C)CC2=C(CCCC2(C)C)CC1C` (stereo not given) it was “inactive”; in that of `O=Cc1ccccc1O`, “inactive”.
As for `Nc1ncn([C@@H]2O[C@H](CO)[C@@H](O)[C@H]2O)c(=O)n1`, the Potency result is “inactive”.
The same measure, in the same setting: the entry for `CCC(C)c1ccccc1O` (stereo not given) is “inactive”.
Turning to `CN(C)c1nc(N(C)C)nc(N(C)C)n1`, the fluorescence, % of fluorescein control is -0.0062% [at 18.6 µM] (inactive) and 0.0151% [at 3.72 µM] (inactive).
Consider `COC(C)COC(C)COC(C)CO` (stereo not given), for which the Potency entry is “inactive”.
As to `Cc1cccc(C(=O)O)c1`, the Potency entry is “inactive”.
